Results reported in PubChem BioAssay (NCATS).
Unmarked numbers belong to inactive results. Calls of active or inactive are those of the source. Calls follow the shape of the dose curve; as a rule, active = well fitted inhibition curve with a large enough effect; inconclusive = small, poorly fitted or top-dose-only effect; inactive = flat fitted curve, though single readings scatter.

molecular target: Luciferin 4-monooxygenase (Photinus pyralis) (UniProt P08659); test: Primary firefly luciferase (FLuc) qHTS assay for identification of artifact compounds. (AID 1845220); conditions: purified firefly luciferase, luminescence, 5 min; series mostly up to 54.1 µM; activity change, negative = inhibition: at the top concentration; also: nearly all actives have a fitted effect of over 60% in size
Text: PI: Alexander Tropsha Ph.D.
UNC Eshelman School of Pharmacy
University of North Carolina, Chapel Hill, North Carolina
Hits from high-throughput screening (HTS) of chemical libraries are often false positives due to their interference with the assay detection technology. In response to this problem, we generated the largest publicly available library of chemical liabilities and developed a free webtool to predict HTS artifacts, both of which are described herein. More specifically, we generated, curated, and integrated HTS datasets for thiol reactivity, redox activity, and luciferase (firefly and nano) activity. Using these curated datasets, we developed and validated several Quantitative Structure-Interference Relationship (QSIR) models to predict nuisance behavior. […] These models were employed for virtual profiling of the National Center for Advancing Translational Science's (NCATS) in-house library, and 256 compounds for each assay were selected for the experimental validation of nuisance behavior. The BA for these external predictions ranged from 58 to 78% for compounds within the applicability domains of the models. […] The models developed in this study, along with aggregation models previously developed by our group (SCAM Detective) were implemented in "Liability Predictor," an online tool which may be used as part of chemical library design or for triaging HTS hits. Both the models and the curated datasets are publicly available at https://liability.mml.unc.edu/.
SEQUENCE No. (e.g., 1, 2, 3, etc.); […] (e.g., Cells, Incubation, Reagent, etc.); VALUE; DESCRIPTION.
1; Reagent; 3 uL; Luciferase substrate mixture.
2; Compounds and control; 16 nL; Kalypsis pin tool (Wako USA) equipped with a 1536-well pin head.
4; Reagent; 1 uL; Luciferase enzyme.
6; Detection; Luminescence, ViewLux microplate reader.
NOTES (numbers refer to Sequence numbers above)
1. 3 uL of luciferase substrate mixture containing D-luciferin and ATP (final concentrations of 10 uM and 10 uM, respectively) in assay buffer (10 mM Mg-acetate, 0.01% Tween-20, 0.05% bovine serum albumin, 50 mM Tris acetate, pH 7.6) was dispensed into all wells of a 1536-well assay plate (solid-bottom white plate; Greiner Bio One, Monroe, NC).
2. A Wako Pin-tool (Wako Automation, Richmond, VA) was used to transfer 16 nL of compounds (consisting of 7-plates in qHTS format, final concentration range 18.3 nM to 114 uM) or control PTC124 (final concentration range 1.22 nM to 40 uM).
3. 15 min. incubation at room temperature protected from light.
4. 1 uL of luciferase enzyme (final concentration 10 nM, Photinus pyralis luciferase) or buffer was dispensed for a final assay volume of 4 uL.
5. Plates were centrifuged (121xg, 15 seconds) and incubated for 5 minutes.
6. Samples were read for luminescence on a ViewLux CCD imager (PerkinElmer). Data were normalized to no-enzyme (0% activity) and no-inhibitor (DMSO; 100%) controls and the resulting percent inhibition data were fitted to a 4-parameter Hill equation using NCATS in-house software.

SMILES	activity change, negative = inhibition	outcome
COc1cc2c(Nc3ccc(Cl)c(Cl)c3F)ncnc2cc1OCC1C[C@@H]2CN(C)C[C@@H]2C1 (stereo not given in full)	-8.35%	
C=C1CC/C=C(/CO)C(=O)C[C@@H]2[C@@H]1CC2(C)C	0.413%	
COc1cc(C(O)C(CO)Oc2ccc(CCCO[C@@H]3O[C@@H](C)[C@H](O)[C@@H](O)[C@H]3O)cc2OC)ccc1O (stereo not given in full)		inactive [at 25.7 µM]
C1CCN2CC3C[C@@H](CN4CCCC[C@@H]34)[C@H]2C1		inactive
COc1ccc(C[C@H](N)C(=O)N[C@H]2[C@@H](O)[C@H](n3cnc4c(N(C)C)ncnc43)O[C@@H]2CO)cc1		inactive
CCCOc1ccn2c(C(C)=O)cc(-c3ccccc3S(C)(=O)=O)c2c1	4.92%	
COC(=O)c1cc(CN2CCN(C(=N)N)CC2)cc(C(=O)N2CCN(C(=O)c3ccc(C(=N)N)cc3)CC2)c1	3.33%	
NCCOCCOCCNC(=O)Cc1ccc(Nc2nc(NCc3ccc(F)cc3)nc(NCC3CCCCC3)n2)cc1	0.155%	
CC(C)CC(=O)OC[C@H]1O[C@@](COC(=O)CC(C)C)(O[C@H]2O[C@H](CO)[C@@H](O)[C@H](O)[C@H]2O)[C@@H](OC(=O)CC(C)C)[C@@H]1OC(=O)CC(C)C		inactive [at 25.7 µM]
C=C1CCC2C(OC(=O)C2(O)COC(C)=O)C2C(=C)C(O)CC12 (stereo not given)	2.21%	
C[C@]12CC[C@@H]3c4ccc(O[C@@H]5O[C@H](C(=O)O)[C@@H](O)[C@H](O)[C@H]5O)cc4CC[C@H]3[C@@H]1CCC2=O		inactive
C=CC(C)(O)CC/C=C(/C)C(=O)OC1C(OC2OCC(OC3OC(CO)C(O)C(O)C3O)C(OC3OCC(O)C(OC4OC(C)C(O)C(O)C4O)C3O)C2O)COC(OC(=O)C23CCC(C)(C)CC2C2=CCC4C5(C)CCC(OC6OC(CO)C(OC7OC(CO)C(O)C(OC8OCC(O)C(O)C8O)C7O)C(O)C6O)C(C)(C)C5CCC4(C)C2(C)CC3O)C1O (stereo not given)	3.07% [at 6.45 µM]	
COc1ccc(/C=C/C(=O)O[C@H]2[C@@H]3C=CO[C@@H](O[C@@H]4O[C@H](CO)[C@@H](O)[C@H](O)[C@H]4O)[C@@H]3[C@@]3(CO)O[C@@H]23)cc1O		inactive [at 25.7 µM]
CCOC(=O)c1ccc(N(C)c2csc(-c3ccccc3)n2)cc1		inactive
COC1C2=C(COC2=O)C2(C)CCCC(C)(CO)C2C1OC(=O)c1ccccc1 (stereo not given)	1.88% [at 25.7 µM]	
Cn1c(=O)c2nc(/C=C/c3cccc(Cl)c3)n(C)c2n(C)c1=O		inactive [at 115 µM]
Clc1ccc(CN[C@H]2CCN(c3ncc(Br)cn3)C2)c(Cl)c1		inactive
CC1=C2C(=O)C=C(CO)[C@@H]2[C@H]2OC(=O)[C@H](C)[C@@H]2[C@@H](O)C1	2.85%	
CC(=O)c1c(C)cc(O[C@@H]2O[C@H](CO)[C@@H](O)[C@H](O)[C@H]2O)cc1O	2.5%	
COc1ccc(/C=C/C(=O)O[C@@H]2[C@@H](OC(C)=O)[C@@H](OC(C)=O)[C@H](O[C@H]3[C@@H]4C=CO[C@@H](O[C@@H]5O[C@H](CO)[C@@H](O)[C@H](O)[C@H]5O)[C@@H]4[C@@]4(CO)O[C@@H]34)O[C@H]2C)cc1O	-6.87% [at 25.7 µM]	

SMILES	activity change, negative = inhibition	outcome
CC(=O)c1c(O)cc2cccc3c2c1CC(C)(O)O3 (stereo not given)		inactive
CC(C)C(=O)c1cn(CC(=O)COc2ccc(Oc3ccccc3)cc2)c2ccc(C(=O)O)cc12	0.937%	
COc1cccc(-n2nc(C(=O)O)cc2-c2ccc(C3CCCCC3)c(Cl)c2)c1	3.92%	
Cc1ncc([N+](=O)[O-])n1CC(O)CN1CCOCC1 (stereo not given)	4.65%	
CC(=O)N(O)CCCCCN1C(=O)CCC1=O	-4.63%	
CCC(=O)O[C@]1(C(=O)CCl)[C@@H](C)C[C@H]2[C@@H]3C[C@H](F)C4=CC(=O)C=C[C@]4(C)[C@@]3(F)[C@@H](O)C[C@@]21C	1.4%	
C=C1[C@H]2[C@H](O[C@@H]3O[C@H](COC(=O)/C=C/c4cc(OC)c(O)c(OC)c4)[C@@H](O)[C@H](O)[C@H]3O)OC=C(C(=O)O)[C@H]2C[C@@H]1O	1.83% [at 25.7 µM]	
COc1cc(/C=C/C(=O)OC2CC(OC(C)=O)C(OC(C)=O)C3C2CCC2C(=O)OC(c4ccoc4)CC23C)ccc1O[C@@H]1O[C@H](CO)[C@@H](O)[C@H](O)[C@H]1O (stereo not given in full)	4.67% [at 25.7 µM]	
COC(=O)C1=COC(OC2OC(CO)C(O)C(O)C2O)C2C1CC(OC(=O)C(O)CC(=O)O)C2C (stereo not given)		inactive [at 25.7 µM]
COc1c2c(c(C)c3c1C(=O)OC3)OC1(C)CC(O)C3(O)C(C)(C)OC(=O)CCC3(C)C1C2 (stereo not given)	0.625% [at 25.7 µM]	
CC1=C2CC3OC3(C)CCC3OC3(C)CC2OC1=O (stereo not given)	-0.221%	
CC(C)(C)NCC(O)COc1cccc2c1CCCC2=O (stereo not given)		inactive
CC1CCC2(C(=O)OC3OC(CO)C(O)C(O)C3O)CCC3(C(=O)O)C(=CCC4C5(C)CCC(OC6OC(C)C(O)C(O)C6O)C(C)(C)C5CCC43C)C2C1C (stereo not given)		inactive [at 25.7 µM]
O=C(/C=C/c1c(C(=O)O)[nH]c2cc(Cl)cc(Cl)c12)Nc1ccccc1	0.21%	
C=C1CCC2C(C)(CO[C@@H]3O[C@H](CO)[C@@H](O)[C@H](O)[C@H]3O)C(O)CCC2(C)C1C(=O)CC1=CCOC1=O (stereo not given in full)	1.06% [at 25.7 µM]	
CCC/C=C/C(=O)O[C@H]1CC(C)(C)CC2[C@]13[C@H](O)O[C@@]21CCC2[C@@]4(C)CC[C@H](O[C@@H]5O[C@H](C(=O)O)[C@@H](O)[C@H](O[C@@H]6O[C@H](CO)[C@H](O)[C@H](O)[C@H]6O[C@@H]6O[C@@H](C)[C@H](O)[C@@H](O)[C@H]6O[C@@H]6OC[C@](O)(CO)[C@H]6O)[C@H]5O[C@@H]5O[C@H](CO)[C@H](O)[C@H](O)[C@H]5O)C(C)(C)C4CC[C@@]2(C)[C@]1(C)C[C@H]3OC(C)=O (stereo not given in full)		inactive [at 11.6 µM]
COc1ccc2c3c1O[C@H]1C[C@@H](O)C=C[C@@]31CCN(C)C2	1.91%	
C[C@@H]1CC[C@]2(C)C(C[C@@H](O)[C@H](O)[C@]23CO3)[C@@]1(C)CCc1ccoc1 (stereo not given in full)	-0.979%	
CC(=O)OC(CSC1CCC(=O)OC(C)CCC(=O)C1)C(=O)O (stereo not given)		inactive
CC(C)(C)c1cc(CN2CCN(CC(O)c3ccc(Cl)cc3)CC2)cc(C(C)(C)C)c1O (stereo not given)	1.84%	
